APP 5UTR inh – APP translation inhibition; SH-SY5Y APP 5'UTR-luciferase reporter, luminescence; inhibition, % at 2 µM; 190,000 compounds, 0.82% hits;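 active = inhibition above a set limit, derived from the sample mean plus 3 SD, cut at about 45% in these data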
BaF3 tox – reduces parental Ba/F3 cell viability, JAK2V617F counter-screen | CellTiter-Glo ATP luminescence | inhibition, % at 5.6 µM | 220,000 compounds, 1.1% hits | AID 1486;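 active = inhibition above a per-campaign cutoff, the mean inhibition of all tested compounds plus 3 SD, cut at about 27% in these data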
aSyn UTR inh – MLPCN primary screen, SNCA 5' untranslated region; inhibition, % (tested at 7.5 µM); alpha-synuclein 5'UTR reporter, inhibitor activity; 300,000 compounds, 0.82% hits; AID 1813; in the data active = inhibition above about 60%;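 note: H4 neuroglioblastoma cells stably carrying SNCA 5'UTR luciferase fusion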
IEC-6 cytotox – IEC-6 cytotoxicity, counter-screen for KLF5 inhibitors. luminescence viability. inhibition, % at 5 µM. 290,000 compounds, 0.78% hits. AID 1825; in the data active = inhibition above about 22%
KLF5 inh – suppresses KLF5 promoter-driven expression; DLD-1 KLF5 promoter-luciferase reporter, luminescence; inhibition, % at 5 µM; 290,000 compounds, 0.23% hits; AID 1700;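 active = inhibition above a per-plate limit of that plate's mean compound inhibition plus 3 SD, cut at about 60% in these data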;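 note: higher means less KLF5 promoter-driven luciferase light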
Ba/F3 V617F tox – reduce viability of Ba/F3 cells dependent on JAK2V617F | Ba/F3 EpoR-JAK2V617F viability, ATP luminescence | inhibition, % at 5.6 µM | 220,000 compounds, 1.1% hits | AID 1446;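 active = inhibition above the campaign mean plus 3 SD over all tested compounds, cut at about 24% in these data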;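 note: cytokine-independent growth of Ba/F3 cells driven by EpoR plus mutant JAK2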
Hits are given with their value; ! = a repeat was not active. In the library only some 2.2% were active in any assay of this set; here they are far more common.

For N#CCCn1cc(CNC2CCC(O)CC2)c2ccccc21 (stereo not given) the results were aSyn UTR inh inactive, IEC-6 cytotox inactive and KLF5 inh inactive.
COc1cc(C(=O)Oc2ccc(/C=N/NC(=O)c3ccncc3)cc2)cc(OC)c1OC was read as aSyn UTR inh inactive, IEC-6 cytotox inactive and KLF5 inh inactive.
For Oc1ccccc1CNCCCN1CCOCC1 the results were aSyn UTR inh inactive, IEC-6 cytotox inactive and KLF5 inh inactive.
O=C1c2ccccc2C(=O)C1c1ccnc2ccccc12 was read as APP 5UTR inh inactive, BaF3 tox inactive, aSyn UTR inh 89, IEC-6 cytotox inactive, KLF5 inh inactive and Ba/F3 V617F tox inactive.
Screening CCc1c(C)nc2c(-c3ccccc3OC)c(C)[nH]n2c1=O returned aSyn UTR inh inactive, IEC-6 cytotox inactive and KLF5 inh inactive.
CC(=O)Nc1ccc(OCc2cccc3ccccc23)cc1 was read as aSyn UTR inh 92, IEC-6 cytotox inactive and KLF5 inh inactive.
`COc1ccc(/C=C2\SC(=N)N(c3nccs3)C2=O)cc1OC` gave APP 5UTR inh inactive, BaF3 tox inactive, aSyn UTR inh 64.9, IEC-6 cytotox inactive, KLF5 inh inactive and Ba/F3 V617F tox inactive.
`Oc1c(CN2CCCCC2)cc(Br)c2cccnc12` gave APP 5UTR inh 67, BaF3 tox 27, aSyn UTR inh 112, IEC-6 cytotox inactive, KLF5 inh inactive and Ba/F3 V617F tox 44.
`Cc1ccc(-c2nn(-c3ccccc3)cc2C=C2C(=O)CC(C)(C)CC2=O)cc1` gave APP 5UTR inh inactive, BaF3 tox inactive, aSyn UTR inh inactive, IEC-6 cytotox inactive, KLF5 inh inactive and Ba/F3 V617F tox inactive.
For Cc1sc(N/N=C/c2cc([N+](=O)[O-])ccc2O)nc1-c1ccccc1 the results were APP 5UTR inh 50, BaF3 tox inactive, aSyn UTR inh inactive, IEC-6 cytotox inactive, KLF5 inh inactive and Ba/F3 V617F tox inactive.
For CCOC(=O)N1CCN(c2ncnc3c2[nH]c2ccc(F)cc23)CC1 the results were APP 5UTR inh inactive, BaF3 tox 41.7, aSyn UTR inh inactive, IEC-6 cytotox inactive, KLF5 inh inactive and Ba/F3 V617F tox inactive.
Screening COc1ccc(-c2cc3c(=O)n(CC(=O)NCCCN4CCC(Cc5ccccc5)CC4)ncn3n2)cc1 returned aSyn UTR inh 96.4, IEC-6 cytotox inactive and KLF5 inh inactive.
For CN(C)c1ccc2c(c1)OC(N)=C(C#N)C2c1cccc(F)c1 (stereo not given) the results were APP 5UTR inh 95.1, BaF3 tox inactive, aSyn UTR inh 68.0, IEC-6 cytotox inactive, KLF5 inh inactive and Ba/F3 V617F tox inactive.
For O=C(Nc1cnc2ccccc2c1)c1cccnc1 the results were APP 5UTR inh inactive, BaF3 tox inactive, aSyn UTR inh inactive, IEC-6 cytotox inactive, KLF5 inh inactive and Ba/F3 V617F tox inactive.
For CCN(c1ccccc1)S(=O)(=O)c1ccc(OC)c(NC(=O)CNC)c1 the results were APP 5UTR inh inactive, BaF3 tox 29.6, aSyn UTR inh inactive, IEC-6 cytotox inactive, KLF5 inh inactive and Ba/F3 V617F tox inactive.
`Cc1ccc(Cl)cc1N1CCN(c2cccc[n+]2C)CC1` gave APP 5UTR inh inactive, BaF3 tox 65, aSyn UTR inh inactive, IEC-6 cytotox inactive, KLF5 inh inactive and Ba/F3 V617F tox 82.
Fc1ccc(NC(=S)N2CCOCC2)c(F)c1 was read as aSyn UTR inh inactive, IEC-6 cytotox inactive and KLF5 inh inactive.
Screening O=C(Nc1ccc2ccccc2c1)c1onc2c1CCCC2 returned APP 5UTR inh inactive, BaF3 tox inactive, aSyn UTR inh inactive, IEC-6 cytotox inactive, KLF5 inh inactive and Ba/F3 V617F tox inactive.
`O=C(NCCSCc1ccco1)c1ccc(=O)[nH]c1` gave aSyn UTR inh inactive, IEC-6 cytotox inactive and KLF5 inh inactive.
For CC1CCN(C(=O)CSc2nc(=O)n3ccccc3n2)CC1 the results were aSyn UTR inh inactive.
Screening O=C(O)CC(c1cccc(O)c1)N1Cc2ccccc2C1=O (stereo not given) returned aSyn UTR inh inactive, IEC-6 cytotox inactive and KLF5 inh inactive.
CC(=O)N1CCN(c2ccccc2NC(=O)c2ccc(C#N)cc2F)CC1 was read as APP 5UTR inh inactive, BaF3 tox 90.1, aSyn UTR inh inactive, IEC-6 cytotox inactive, KLF5 inh inactive and Ba/F3 V617F tox inactive.
For O=C(/C=C/c1cccc([N+](=O)[O-])c1)n1cnc2ccccc21 the results were APP 5UTR inh 51, BaF3 tox inactive, aSyn UTR inh inactive, IEC-6 cytotox inactive, KLF5 inh inactive and Ba/F3 V617F tox inactive.
For CCOC(=O)C1=NN(C(=O)COc2ccccc2)C(O)(c2ccc(Br)cc2)C1 (stereo not given) the results were APP 5UTR inh inactive, BaF3 tox inactive, aSyn UTR inh inactive, IEC-6 cytotox inactive, KLF5 inh inactive and Ba/F3 V617F tox inactive.
Screening Cc1cc(C)c(S(=O)(=O)NCc2ccncc2)c(C)c1 returned APP 5UTR inh inactive, BaF3 tox 34.0, aSyn UTR inh inactive, IEC-6 cytotox inactive, KLF5 inh inactive and Ba/F3 V617F tox 24.3.
Screening O=S(=O)(CC(c1ccccc1)N1CCCCC1)c1ccc(Cl)cc1 (stereo not given) returned BaF3 tox inactive, aSyn UTR inh inactive, IEC-6 cytotox inactive, KLF5 inh inactive and Ba/F3 V617F tox inactive.
c1ccc(Cn2c(-c3ccccc3)c[n+]3c2SCCC3)cc1 was read as BaF3 tox 62.6, aSyn UTR inh inactive, IEC-6 cytotox inactive, KLF5 inh inactive and Ba/F3 V617F tox 73.1.
Cc1ccnc(NC(c2cccnc2)c2ccc3cccnc3c2O)c1 (stereo not given) was read as APP 5UTR inh inactive, BaF3 tox inactive, aSyn UTR inh inactive, IEC-6 cytotox inactive, KLF5 inh inactive and Ba/F3 V617F tox inactive.
CN(C)c1cc[n+](Cc2c(Cl)cccc2Cl)cc1 was read as APP 5UTR inh inactive, BaF3 tox 80.3, aSyn UTR inh inactive, IEC-6 cytotox inactive, KLF5 inh inactive and Ba/F3 V617F tox 98.2.
For Cc1cc(C2=NNC(=NC3CC3)SC2)c(C)n1-c1ccccc1 the results were APP 5UTR inh 75.9, BaF3 tox inactive, aSyn UTR inh 95.2, IEC-6 cytotox inactive, KLF5 inh inactive and Ba/F3 V617F tox inactive.
For Cc1ccc(-c2ccc(CCC(=O)O)n2-c2cccc(C(=O)O)c2)cc1 the results were aSyn UTR inh inactive, IEC-6 cytotox inactive and KLF5 inh inactive.

High-throughput results: PubChem, several laboratories
